# Data from the supplement of paper PMC10849652.
# About 8,800 targets were measured; listed, in parts, are those with a hit and a random draw of the rest. About 0.5% of all pairs of compound and target were hits. Unmarked numbers belong to inactive results.
# What was measured:
# Assay in all cases: log2 fold change, soluble protein after heating vs DMSO (PISA); higher = thermal stabilisation; K562 lysate, 10 uM; active = over 0.2 and 3.5 SD of the protein, either way, in both replicates (recomputed)
# ibrutinib = compound: C=CC(=O)N1CCC[C@@H](n2nc(-c3ccc(Oc4ccccc4)cc3)c3c(N)ncnc32)C1 [ibrutinib]
# Summary of the method: (§1)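 Following dounce homogenisation of K562 pellets in PBS pH 7.4 with 1 mM MgCl2, crude extract at 1 mg/mL protein was incubated for 30 min with 10 μM compound. Aliquots were then heated for 3 min over 48°C-58°C and pooled, NP-40 was added to 0.5% at 4°C, and soluble protein was recovered as the supernatant at 21,000xg for 90 min. Channel-sum-equalised TMTpro 16plex LC-MS/MS quantified this protein. Each value, from duplicates, is a log-two fold change in thermal stability relative to solvent controls.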
# [1] = compound: CC(=O)c1cnc2ccc(-c3cc(Cl)c(O)c(Cl)c3)nc2c1N[C@H]1CC[C@H](CN(C)C)CC1
# Summary of the method: as §1
# ralimetinib = compound: CC(C)(C)Cn1c(N)nc2ccc(-c3[nH]c(C(C)(C)C)nc3-c3ccc(F)cc3)nc21 [ralimetinib]
# Summary of the method: as §1
# [2] = compound: CC(C)(O)CC(=O)NCCn1ccc2ncnc(Nc3ccc(Oc4cccc(C(F)(F)F)c4)c(Cl)c3)c21
# Summary of the method: as §1
# [3] = compound: CC(C)C1=C2N=C(C=C(N2N=C1)NCC3=CC=CC=C3)NCCCCCCN
# Summary of the method: as §1
# [4] = compound: CC1=C(C(CC(=O)N1)C2=CC=C(C=C2)C(F)(F)F)C(=O)NC3=C(C=C4C(=C3)C=NN4)F
# Summary of the method: as §1
# [5] = compound: CC1=C(C2=C(C=C1)C(=O)C3=CC=CC=C3N2CCCN)C
# Summary of the method: as §1
# [6] = compound: CC1=C(C=C(C=C1)NC(=O)C2=CC(=CC=C2)C(C)(C)C#N)NC3=CC4=C(C=C3)N=CN(C4=O)C
# Summary of the method: as §1
# [7] = compound: CC1=C(C=C(C=C1)NC(=O)C2=CC(=CC=C2)N(C)C)NC(=O)C3=CC=C(C=C3)O
# Summary of the method: as §1
# [8] = compound: CC1=CC=C(C=C1)SC2=C3C=C(SC3=CN=C2)C(=O)N
# Summary of the method: as §1
# vemurafenib = compound: CCCS(=O)(=O)Nc1ccc(F)c(C(=O)c2c[nH]c3ncc(-c4ccc(Cl)cc4)cc23)c1F [vemurafenib]
# Summary of the method: as §1
# [9] = compound: CCCS(=O)(=O)Nc1ccc(F)c(C(=O)c2c[nH]c3ncc(Cl)cc23)c1F
# Summary of the method: as §1
# barasertib = compound: CCN(CCCOc1ccc2c(Nc3cc(CC(=O)Nc4cccc(F)c4)[nH]n3)ncnc2c1)CCOP(=O)(O)O [barasertib]
# Summary of the method: as §1
# [10] = compound: CC[C@@H]1C(=O)N(C)c2cnc(Nc3ccc(C(=O)NC4CCN(C)CC4)cc3OC)nc2N1C1CCCC1
# Summary of the method: as §1
# volasertib = compound: CC[C@@H]1C(=O)N(C)c2cnc(Nc3ccc(C(=O)N[C@H]4CC[C@H](N5CCN(CC6CC6)CC5)CC4)cc3OC)nc2N1C(C)C [volasertib]
# Summary of the method: as §1
# [11] = compound: CCn1c(C(=O)N(C2CC2)C2CC2)cc2c3c(ncn3C)c(Nc3cc(C)n(C)n3)nc21
# Summary of the method: as §1
# [12] = compound: CCn1cc(-c2ccnc3[nH]c(-c4cccc(CN(C)C)c4)cc23)c(-c2ccc(NC(=O)N(C)C)cc2)n1
# Summary of the method: as §1
# [13] = compound: CN1CCC(CNc2ccc3ncc(-c4cccc(OC(F)(F)F)c4)n3n2)CC1
# Summary of the method: as §1
# saracatinib = compound: CN1CCN(CCOc2cc(OC3CCOCC3)c3c(Nc4c(Cl)ccc5c4OCO5)ncnc3c2)CC1 [saracatinib]
# Summary of the method: as §1
# sotrastaurin = compound: CN1CCN(c2nc(C3=C(c4c[nH]c5ccccc45)C(=O)NC3=O)c3ccccc3n2)CC1 [sotrastaurin]
# Summary of the method: as §1
# Sequence of UniProt Q12904 (Q12904 whole entry, looked up): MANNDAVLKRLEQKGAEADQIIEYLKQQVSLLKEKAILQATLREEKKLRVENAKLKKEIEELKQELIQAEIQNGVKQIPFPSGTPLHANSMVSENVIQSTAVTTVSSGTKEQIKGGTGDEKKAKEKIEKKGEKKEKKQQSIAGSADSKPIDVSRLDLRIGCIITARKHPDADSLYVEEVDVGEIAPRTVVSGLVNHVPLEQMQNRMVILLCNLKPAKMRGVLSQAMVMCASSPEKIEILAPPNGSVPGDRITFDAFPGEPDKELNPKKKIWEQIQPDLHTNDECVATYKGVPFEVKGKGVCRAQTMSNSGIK
# Sequence of UniProt Q15067 (Q15067 whole entry, looked up): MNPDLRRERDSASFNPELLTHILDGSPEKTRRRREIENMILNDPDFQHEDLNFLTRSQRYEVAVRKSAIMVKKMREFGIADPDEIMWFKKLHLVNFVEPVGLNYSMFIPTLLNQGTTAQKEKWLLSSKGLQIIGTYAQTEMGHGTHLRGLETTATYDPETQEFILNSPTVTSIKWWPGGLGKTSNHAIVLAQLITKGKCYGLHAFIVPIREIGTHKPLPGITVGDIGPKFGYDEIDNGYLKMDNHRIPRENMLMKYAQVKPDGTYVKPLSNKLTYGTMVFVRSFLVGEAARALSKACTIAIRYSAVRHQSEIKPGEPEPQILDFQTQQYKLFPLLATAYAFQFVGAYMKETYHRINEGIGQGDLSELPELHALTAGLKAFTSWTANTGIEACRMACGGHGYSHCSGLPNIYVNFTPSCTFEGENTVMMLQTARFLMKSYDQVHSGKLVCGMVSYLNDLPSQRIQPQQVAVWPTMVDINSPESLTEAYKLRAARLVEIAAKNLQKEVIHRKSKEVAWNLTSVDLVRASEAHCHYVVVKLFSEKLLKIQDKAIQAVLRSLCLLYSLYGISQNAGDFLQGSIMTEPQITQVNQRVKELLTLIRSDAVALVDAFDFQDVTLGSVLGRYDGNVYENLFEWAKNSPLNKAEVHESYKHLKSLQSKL
# Sequence of UniProt P07355 (P07355 whole entry, looked up): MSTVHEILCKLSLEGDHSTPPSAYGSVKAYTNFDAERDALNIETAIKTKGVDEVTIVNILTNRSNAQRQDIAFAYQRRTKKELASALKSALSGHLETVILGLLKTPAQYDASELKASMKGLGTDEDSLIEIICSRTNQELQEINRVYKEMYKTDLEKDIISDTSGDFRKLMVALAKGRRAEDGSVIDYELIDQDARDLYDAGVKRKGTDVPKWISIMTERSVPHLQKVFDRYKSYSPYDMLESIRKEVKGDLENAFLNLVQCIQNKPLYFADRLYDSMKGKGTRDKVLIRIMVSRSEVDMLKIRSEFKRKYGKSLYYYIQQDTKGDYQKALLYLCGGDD
# Sequence of UniProt P24752 (P24752 whole entry, looked up): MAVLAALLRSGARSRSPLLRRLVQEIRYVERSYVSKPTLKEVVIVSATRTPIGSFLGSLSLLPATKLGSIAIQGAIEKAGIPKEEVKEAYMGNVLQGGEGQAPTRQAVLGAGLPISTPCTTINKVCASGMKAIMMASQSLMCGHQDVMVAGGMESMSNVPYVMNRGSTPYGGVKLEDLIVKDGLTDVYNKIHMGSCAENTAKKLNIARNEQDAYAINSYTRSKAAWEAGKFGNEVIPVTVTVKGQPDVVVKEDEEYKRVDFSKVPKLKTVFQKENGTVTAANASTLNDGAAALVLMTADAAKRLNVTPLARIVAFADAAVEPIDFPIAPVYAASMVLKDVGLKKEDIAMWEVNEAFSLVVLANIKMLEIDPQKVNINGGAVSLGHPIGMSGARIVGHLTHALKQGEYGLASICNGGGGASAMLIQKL
# Sequence of UniProt Q9UNA0 (Q9UNA0 whole entry, looked up): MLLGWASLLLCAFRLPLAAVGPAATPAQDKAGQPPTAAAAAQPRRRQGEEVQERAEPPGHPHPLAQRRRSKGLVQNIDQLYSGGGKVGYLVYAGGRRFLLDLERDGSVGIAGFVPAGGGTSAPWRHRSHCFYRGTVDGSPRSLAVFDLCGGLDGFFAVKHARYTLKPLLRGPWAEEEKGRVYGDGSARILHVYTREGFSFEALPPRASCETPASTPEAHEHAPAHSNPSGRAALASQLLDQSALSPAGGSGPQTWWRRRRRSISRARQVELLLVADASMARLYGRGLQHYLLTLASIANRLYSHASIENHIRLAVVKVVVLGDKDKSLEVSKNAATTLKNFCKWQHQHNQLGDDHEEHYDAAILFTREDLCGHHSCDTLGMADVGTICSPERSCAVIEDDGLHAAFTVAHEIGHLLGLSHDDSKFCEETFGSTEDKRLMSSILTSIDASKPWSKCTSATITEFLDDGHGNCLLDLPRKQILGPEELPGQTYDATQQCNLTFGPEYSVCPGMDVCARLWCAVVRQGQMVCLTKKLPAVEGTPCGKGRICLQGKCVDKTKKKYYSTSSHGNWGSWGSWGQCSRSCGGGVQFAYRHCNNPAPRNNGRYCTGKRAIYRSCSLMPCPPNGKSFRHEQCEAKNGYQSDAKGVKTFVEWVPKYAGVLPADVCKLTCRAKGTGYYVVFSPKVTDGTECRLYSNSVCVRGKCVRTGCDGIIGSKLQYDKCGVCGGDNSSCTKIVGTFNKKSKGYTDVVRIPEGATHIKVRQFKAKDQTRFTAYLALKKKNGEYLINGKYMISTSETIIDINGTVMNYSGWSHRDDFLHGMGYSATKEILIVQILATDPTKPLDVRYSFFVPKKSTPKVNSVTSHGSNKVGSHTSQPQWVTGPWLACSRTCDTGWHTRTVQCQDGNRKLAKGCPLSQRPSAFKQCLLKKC
# Sequence of UniProt Q3SY69 (Q3SY69 whole entry, looked up): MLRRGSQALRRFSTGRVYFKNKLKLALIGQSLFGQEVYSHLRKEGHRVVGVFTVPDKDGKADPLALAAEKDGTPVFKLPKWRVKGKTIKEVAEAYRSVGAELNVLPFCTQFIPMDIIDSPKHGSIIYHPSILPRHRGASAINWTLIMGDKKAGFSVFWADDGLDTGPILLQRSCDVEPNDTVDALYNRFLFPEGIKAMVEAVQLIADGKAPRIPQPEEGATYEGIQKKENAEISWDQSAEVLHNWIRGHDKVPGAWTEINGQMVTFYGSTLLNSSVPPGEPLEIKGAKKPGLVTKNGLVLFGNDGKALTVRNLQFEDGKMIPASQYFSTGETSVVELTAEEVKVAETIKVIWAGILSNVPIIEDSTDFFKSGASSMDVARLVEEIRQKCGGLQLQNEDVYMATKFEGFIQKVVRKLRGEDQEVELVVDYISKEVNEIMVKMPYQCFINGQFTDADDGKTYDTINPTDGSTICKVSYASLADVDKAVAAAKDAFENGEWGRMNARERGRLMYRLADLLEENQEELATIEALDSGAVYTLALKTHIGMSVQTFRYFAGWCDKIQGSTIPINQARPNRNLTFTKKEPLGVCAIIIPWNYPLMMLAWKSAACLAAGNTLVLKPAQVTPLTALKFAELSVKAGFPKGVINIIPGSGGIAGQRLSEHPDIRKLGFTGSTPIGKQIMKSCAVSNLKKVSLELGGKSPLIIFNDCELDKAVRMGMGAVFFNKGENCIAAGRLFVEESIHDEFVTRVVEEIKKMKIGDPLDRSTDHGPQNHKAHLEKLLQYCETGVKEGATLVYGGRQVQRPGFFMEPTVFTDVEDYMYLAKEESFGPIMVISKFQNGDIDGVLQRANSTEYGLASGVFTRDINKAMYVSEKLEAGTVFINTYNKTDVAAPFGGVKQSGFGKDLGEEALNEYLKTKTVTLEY
# Sequence of UniProt Q9BR61 (Q9BR61 whole entry, looked up): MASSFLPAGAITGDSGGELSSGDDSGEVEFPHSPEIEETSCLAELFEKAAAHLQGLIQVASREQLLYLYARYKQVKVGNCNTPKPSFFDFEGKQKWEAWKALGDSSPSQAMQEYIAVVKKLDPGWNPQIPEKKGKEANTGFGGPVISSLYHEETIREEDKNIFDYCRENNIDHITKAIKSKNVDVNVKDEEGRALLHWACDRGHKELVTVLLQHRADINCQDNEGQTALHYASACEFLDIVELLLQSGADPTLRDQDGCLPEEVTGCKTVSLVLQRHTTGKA
# Sequence of UniProt P27144 (P27144 whole entry, looked up): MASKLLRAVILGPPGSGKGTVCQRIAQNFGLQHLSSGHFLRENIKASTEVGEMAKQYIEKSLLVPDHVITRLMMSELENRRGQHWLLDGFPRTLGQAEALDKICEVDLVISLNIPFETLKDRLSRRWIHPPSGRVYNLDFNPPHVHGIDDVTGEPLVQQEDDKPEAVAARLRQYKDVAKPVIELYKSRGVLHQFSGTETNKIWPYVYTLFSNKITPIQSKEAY
# Sequence of UniProt O00116 (O00116 whole entry, looked up): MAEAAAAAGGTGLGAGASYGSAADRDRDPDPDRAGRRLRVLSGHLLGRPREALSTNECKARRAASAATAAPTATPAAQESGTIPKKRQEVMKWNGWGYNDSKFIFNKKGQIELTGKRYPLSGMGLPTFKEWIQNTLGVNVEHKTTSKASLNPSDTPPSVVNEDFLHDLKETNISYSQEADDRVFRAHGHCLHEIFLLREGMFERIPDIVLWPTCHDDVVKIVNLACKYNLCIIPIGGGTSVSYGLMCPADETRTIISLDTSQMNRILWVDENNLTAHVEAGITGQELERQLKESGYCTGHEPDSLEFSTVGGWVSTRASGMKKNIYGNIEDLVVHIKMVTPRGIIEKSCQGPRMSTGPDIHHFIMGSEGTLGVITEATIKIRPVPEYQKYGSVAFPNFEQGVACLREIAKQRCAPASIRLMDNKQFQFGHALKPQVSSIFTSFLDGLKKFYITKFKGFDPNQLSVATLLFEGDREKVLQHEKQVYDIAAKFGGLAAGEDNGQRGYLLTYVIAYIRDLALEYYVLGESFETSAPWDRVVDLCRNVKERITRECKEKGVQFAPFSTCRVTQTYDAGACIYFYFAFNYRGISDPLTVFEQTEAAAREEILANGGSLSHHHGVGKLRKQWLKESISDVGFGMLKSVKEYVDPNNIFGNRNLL
# Sequence of UniProt P40616 (P40616 whole entry, looked up): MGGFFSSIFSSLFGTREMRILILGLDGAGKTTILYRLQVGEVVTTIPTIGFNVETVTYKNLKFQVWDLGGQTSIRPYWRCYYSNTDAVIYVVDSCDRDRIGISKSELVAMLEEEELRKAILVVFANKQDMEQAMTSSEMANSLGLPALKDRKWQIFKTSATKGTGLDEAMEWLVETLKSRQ
Target,log2 fold change (ibrutinib),log2 fold change [1],log2 fold change (ralimetinib),log2 fold change [2],log2 fold change [3],log2 fold change [4],log2 fold change [5],log2 fold change [6],log2 fold change [7],log2 fold change [8],log2 fold change (vemurafenib),log2 fold change [9],log2 fold change (barasertib),log2 fold change [10],log2 fold change (volasertib),log2 fold change [11],log2 fold change [12],log2 fold change [13],log2 fold change (saracatinib),log2 fold change (sotrastaurin)
AK4 (UniProt P27144),0.06,-0.019,-0.036,-0.016,-0.008,0.021,-0.005,0.012,0.022,-0.017,-0.068,0.018,0.11,-0.057,-0.024,0.023,-0.036,-0.002,-0.016,0.05
ARL1 (UniProt P40616),-0.029,-0.005,0.027,-0.001,-0.017,0.098,-0.026,0.134,-0.021,-0.027,0.046,0.007,-0.031,0.03,-0.066,-0.04,-0.101,-0.005,-0.005,0.042
AFF1 isoform 2 (UniProt P51825),0.136,-0.028,0.078,-0.02,-0.001,0.037,-0.047,0.023,0.02,-0.002,-0.059,0.007,0.033,0.068,-0.043,-0.023,-0.307,0.125,-0.015,0.029
ACOX1 isoform 2 (UniProt Q15067),0.036,0.052,0.098,-0.044,-0.013,-0.016,-0.043,0.001,-0.026,-0.024,0.017,0.003,-0.029,0.015,0.053,-0.026,-0.038,0.1,-0.014,0.004
ARHGAP25 isoform 4 (UniProt P42331),0.016,0.036,0.026,-0.003,-0.026,0.064,-0.014,0.117,0.059,-0.006,0.021,0.049,0.081,-0.045,-0.029,-0.032,-0.012,0.019,-0.034,0.043
AIMP1 isoform 2 (UniProt Q12904),0.009,0.012,0.026,0.018,0.022,-0.026,0.005,-0.014,-0.006,0.006,0.001,0.018,0.015,-0.036,-0.057,0.025,-0.024,-0.081,0.023,-0.001
ANXA2 isoform 2 (UniProt P07355),-0.013,0.012,-0.009,0.033,-0.01,0.006,0.048,-0.024,-0.01,0.013,-0.03,-0.004,-0.021,0,0.017,0.033,-0.003,-0.02,0.013,-0.012
AKT2 (UniProt P31751),-0.016,0.006,0.026,0.006,-0.006,0.011,0.007,0.005,-0.004,-0.044,0.008,0,-0.026,-0.024,-0.031,0.025,0.007,0.004,-0.011,0.017
ALKBH4 (UniProt Q9NXW9),0.076,0.056,0.032,0.003,-0.031,0.031,-0.036,0.004,-0.006,0.002,0.061,0.018,0.086,-0.133,-0.068,0.074,0.025,0,-0.019,0.036
ACBD6 (UniProt Q9BR61),0.007,0.038,0.012,-0.039,0.002,0.034,0.001,0.062,0.027,-0.057,0.028,0.035,-0.006,-0.025,-0.082,0.013,-0.009,0.006,-0.015,0.014
ALDH1L2 (UniProt Q3SY69),0.033,0.034,0.024,-0.038,0.006,0.029,-0.022,-0.028,-0.006,0.016,-0.084,-0.026,0.002,-0.006,-0.045,0.007,-0.089,-0.014,-0.002,0.013
ACAT1 (UniProt P24752),0.002,0.005,0.003,0.002,-0.002,0.001,0.034,-0.013,-0.007,0.015,0,-0.016,0.006,0.033,0.019,0.003,-0.038,-0.006,0.011,0.007
ADAMTS5 (UniProt Q9UNA0),0.032,-0.057,-0.016,-0.186,-0.011,0.008,-0.067,0.093,-0.031,-0.076,0.063,0.047,0.038,0.066,0.038,-0.15,-0.939 (active),0.292,0.083,-0.045
ACAA1 (UniProt P09110),0.046,-0.012,-0.054,-0.003,0,-0.02,-0.016,0.044,0.001,-0.007,0.034,0.033,-0.027,0.006,0.036,0.001,-0.049,0.039,0.002,-0.004
AGPS (UniProt O00116),0.01,-0.004,-0.013,-0.07,-0.065,0.012,0.025,-0.177,-0.005,-0.02,0.028,0.008,-0.021,0.06,0.011,0.025,-0.082,0.012,-0.009,-0.016
ABL2 (UniProt P42684),0.586 (active),0.078,0.005,0.002,0.002,-0.057,-0.112,0.154,0.093,-0.046,0.233,0.222,-0.002,0.11,-0.05,0.009,0.039,-0.128,0.254,-0.02
